Data reported in PubChem BioAssay AID1347076 (National Center for Advancing Translational Sciences (NCATS), 2019).
The campaign covered roughly 400,000 compounds. About 13,000 (3.2%) were called active. Not shown: some 18% with an inconclusive outcome. Calls follow the shape of the dose curve; as a rule, active = well fitted cell-killing curve with a large enough effect; inconclusive = small, poorly fitted or top-dose-only effect, or effect the other way; inactive = flat fitted curve, though single readings scatter. Shown is part of a subset that was picked to be rich in actives. Entries that show only a call come without a potency.
Potency is read from the fitted curve at half-maximal effect.

Test: qHTS assay for MDR1-selective chemotherapeutics: Primary screen using the drug-selected MDR subline cells KB-V1; also: nearly all actives have a fitted effect of over 60% in size
Settings: KB-V1 MDR cells viability, CellTiter-Glo, 72 h; series mostly up to 46.1 µM
From the text: A prime difficulty in effectively treating cancer is the development of cellular resistance to multiple structurally unrelated anticancer drugs, a phenomenon known as multidrug resistance (MDR). […] Numerous strategies to overcome P-gp-mediated MDR have been explored, including the design of drugs that evade recognition and efflux, and development of inhibitors to block efflux and restore drug accumulation. […] An alternative approach is to exploit resistance by identifying drugs that target MDR cells over the non-resistant parental cells from which they were selected. […] The development of MDR1-selective agents represents a new strategy for resolving multidrug resistance, as it remains a long-standing clinical challenge for cancer chemotherapy.
Our goal is to identify compounds that selectively kill P-gp-expressing MDR cells. We will identify MDR1-selective compounds by comparing toxicity of compounds in the screening library against parental, drug-naive (KB-3-1) adenocarcinoma cells as well as their drug-selected MDR sub-line (KB-V1). The differential toxicity of compounds against these two cell lines will be used to identify MDR1-selective compounds, whose cytotoxicity is potentiated, rather than diminished, by P-gp expression. This assay will be utilized to conduct a quantitative high-throughput screen (qHTS) in collaboration with the NIH Chemical Genomics Center to identify selective agents, and probe hits arising from the screen will be validated using secondary assays and characterized through a well-established follow-up research program. This screen was run against the entire NCGC library collection of about 400,000 compounds.
NIH Molecular Libraries Probe Production Network [MLPCN]
NIH Chemical Genomics Center [NCGC]
PI: Michael Gottesman, National Cancer Institute, NIH
Briefly, 5 microL of media containing either KB-V1 cells (columns 1-2, 4-48) are dispensed into Greiner white, treated solid-bottom 1536-well assay plates (media-only control is added to column 3). Compounds are then transferred via Kalypsys pin tool equipped with 1536-pin array (10 nL slotted pins, V&P Scientific, San Diego, CA). Following addition of compound, the plates are incubated at 37 degrees C for 72 hours. CellTiter-Glo (2.5 µL/well) is then added, and the plates are read in a ViewLux reader (Perkin-Elmer, clear luminescence filter, 1 second exposure, 1x binning) following a 10 minute incubation. All cells are dispensed in DMEM phenol-red free media containing 10% FBS.
Library plates were screened starting from the lowest and proceeding to the highest concentration. Vehicle-only plates, with DMSO being pin-transferred to columns 5-48, will be inserted uniformly at the beginning and the end of each library in order to monitor and record any shifts in the background, which can be affected by reagent dispensers or loss in enzyme activity over time. Screening data will be corrected, normalized, and concentration-effect relationships will be derived by using publicly-available NCGC, NCATS curve fitting algorithms (http://ncgc.nih.gov/pub/openhts).
In the case of `COc1ccc(S(=O)(=O)N2CCC(C(=O)NCc3ccco3)CC2)cc1C`, the Potency is reported as “inactive”.
In the case of `C=CCn1c(C)cc(C2=NNC(=NCC)SC2)c1C`, the Potency is reported as “inactive”.
In the case of `O=C(CSc1nnc(-c2ccco2)n1Cc1ccccc1)NC(=O)NCc1ccco1`, the Potency is reported as 20.6 µM (active).
In the case of `O=C(CNC(=O)N1CC(=O)Nc2ccccc21)Nc1ccc(Br)cc1F`, the Potency is reported as “inactive”.
With `Cc1ccc(NC(=O)Cn2cnc3nc4c(cc3c2=O)CCCC4)cc1Cl` the Potency was “inactive”.
For `CN1CCN(CC(=O)Nc2cccc([N+](=O)[O-])c2)CC1`, the Potency was “inactive”.
With `CCOc1ccc(S(=O)(=O)Nc2ccc(OC)nc2)cc1` the Potency was “inactive”.
With `COc1cccc(NC(=O)C2(C)CCN2C(=O)CCC2CCCC2)c1` (stereo not drawn) the Potency was “inactive”.
With `N#Cc1ccc(OC2=NS(=O)(=O)c3ccccc32)cc1` the Potency was “inactive”.
For `CCn1c(=N)n(CC(=O)c2cccc(OC)c2)c2ccccc21`, the Potency was 8.2 µM (active).
With `Cc1csc(SCC(=O)Nc2ccc(C)c(S(=O)(=O)N(C)C)c2)n1` the Potency was “inactive”.
In the case of `CC(C)C[C@@H]1Cc2[nH][nH]c(=O)c2[C@H](CCc2ccccc2)O1`, the Potency is reported as “inactive”.
In the case of `CC1(C(=O)NS(=O)(=O)c2ccccc2)CCN1C(=O)Cc1ccc(-c2ccccc2)cc1` (stereo not drawn), the Potency is reported as “inactive”.
In the case of `CCCCC[C@H](C)N1C[C@@H](COCc2ccccc2)Oc2cc(N3CCC[C@@H]3CO)ccc2S1(=O)=O`, the Potency is reported as “inactive”.
In the case of `Cc1ccc(CNC(=O)Nc2nnc([C@H]3C[C@H](O)[C@@H](CO)O3)s2)cc1`, the Potency is reported as “inactive”.
With `COc1cccc(NC(=O)CSc2nnc(-c3cccnc3)o2)c1` the Potency was “inactive”.
For `CC1(C(=O)O)CCN1C(=O)/C=C/c1ccccc1` (stereo not drawn), the Potency was “inactive”.
For `Cc1cccc(CC(=O)Nc2cccc(-c3cn4cccnc4n3)c2)c1`, the Potency was “inactive”.
In the case of `Oc1ccccc1N1CCN(c2ncnc3sc(-c4ccccc4)cc23)CC1`, the Potency is reported as “inactive”.
For `CCC1CCCCN1CCNS(=O)(=O)c1ccc2c(c1)CCN2C(C)=O` (stereo not drawn), the Potency was “inactive”.
For `O=C(CC(O)(C(F)(F)F)C(F)(F)F)Nc1ccc(Cl)c(Cl)c1`, the Potency was 3.26 µM (active).
In the case of `Brc1ccccc1C1N=C(c2ccccc2)NO1` (stereo not drawn), the Potency is reported as “inactive”.
In the case of `CCCC/C=C/c1cccc2nncn12`, the Potency is reported as “inactive”.
For `S=C(NN=Cc1ccccn1)Nc1ccccn1`, the Potency was “inactive”.
With `O=C(Nc1cccc(-c2nc3ccccc3o2)c1)c1cccc(Br)c1` the Potency was “inactive”.
For `CCOC(=O)[C@]12CCCC=C1N(Cc1cccc3ccccc13)C(=O)[C@H](CC(=O)NCC13CC4CC(CC(C4)C1)C3)C2`, the Potency was “inactive”.
For `Cc1cc(C)c(S(=O)(=O)NCC(c2ccc3c(c2)OCO3)N2CCOCC2)c(C)c1` (stereo not drawn), the Potency was 10.3 µM (active).
With `O=C(Cc1cccs1)Nc1cccc(-c2nc3ccccc3[nH]2)c1` the Potency was 16.4 µM (active).
In the case of `Cc1nnc(SC(C)C(=O)c2c[nH]c3ccccc23)n1C1CC1` (stereo not drawn), the Potency is reported as “inactive”.
For `Cc1cccc2cc(CN(Cc3cccs3)C(=S)NCc3ccco3)c(=O)[nH]c12`, the Potency was 3.66 µM (active).
In the case of `CC(C)c1cc(C(=O)N(C)C2CCCN(Cc3ccccc3F)C2)n(C)n1` (stereo not drawn), the Potency is reported as “inactive”.
With `Nc1ncnc2c1ncn2[C@@H]1O[C@H](C(=O)NS(=O)(=O)c2c(Cl)nc3sccn23)[C@@H](O)[C@H]1O` the Potency was “inactive”.
For `O=C(NCCc1cccc(F)c1)C1CC(O)CN1C(=O)Nc1ccccc1` (stereo not drawn), the Potency was “inactive”.
For `Cc1ccc(CNC(=O)CN2CCN(Cc3ccc(Cl)cc3)C2=O)cc1`, the Potency was “inactive”.
In the case of `CCOc1ncccc1C(=O)Nc1ccc2c(c1)OCCO2`, the Potency is reported as “inactive”.
In the case of `CCc1ccc(NC(=O)c2nn(-c3ccc(C)cc3)c(=O)n(C)c2=O)cc1`, the Potency is reported as “inactive”.
With `O=C(Nc1cccc(S(=O)(=O)N2CCCCC2)c1)c1cncc(Br)c1` the Potency was “inactive”.
For `CN(Cc1ccccc1)c1ccc(/C=C/c2ccnc3ccccc23)cc1`, the Potency was “inactive”.
For `CCCCCNC(=O)c1cccnc1SCC(=O)Nc1ccccc1OC`, the Potency was 6.51 µM (active).
With `Cc1cc(C)cc(NS(=O)(=O)c2ccc3[nH]cc(C(=O)N4CCCCC4)c(=O)c3c2)c1` the Potency was “inactive”.
For `O=C(NNS(=O)(=O)c1ccc(F)cc1)c1ccc([N+](=O)[O-])cc1Cl`, the Potency was “inactive”.
For `CCOC(=O)c1c(C)oc2nc(C)nc(Nc3ccc(CC)cc3)c12`, the Potency was “inactive”.
For `Cc1ccc(S(=O)(=O)n2nc(C)c(S(=O)(=O)N3CCCCCC3)c2C)cc1`, the Potency was “inactive”.
With `O=S1(=O)CC(N2CCN(Cc3ccccc3F)CC2)CN1Cc1cn(Cc2cccc(C(F)(F)F)c2)nn1` (stereo not drawn) the Potency was “inactive”.
In the case of `O=C(NCc1ccco1)c1cc2sccc2n1Cc1ccc(F)cc1`, the Potency is reported as 16.4 µM (active).
In the case of `CC(=O)c1ccc(NC(=O)CSc2nc3ccccc3c(=O)n2CCCN2CCOCC2)cc1`, the Potency is reported as “inactive”.
With `Cc1cc(O)ccc1-c1cnc2ccccc2n1` the Potency was 14.6 µM (active).
With `O=C(COc1ccc2oc3c(c2c1)CCCC3)Nc1ccccn1` the Potency was “inactive”.
With `COc1ccc(OC)c(Cc2nnc(CCC(=O)NC3CCCC3)o2)c1` the Potency was “inactive”.
In the case of `CCCNC(=O)c1ccccc1NC(=O)CSCc1ccc(OC)cc1`, the Potency is reported as “inactive”.
In the case of `COc1ccc(C)cc1NC(=O)COCc1cc(-c2cccs2)on1`, the Potency is reported as “inactive”.
With `CCCNC(=O)C1(C)CCN(C(=O)c2cc(F)ccc2C)C1` (stereo not drawn) the Potency was “inactive”.
For `COc1cc2[nH]c(C)c(CCN3CCN(c4ccccc4)CC3)c2cc1OC`, the Potency was “inactive”.
For `CCNC(=O)CCc1nc(-c2ccc(C)cc2)no1`, the Potency was “inactive”.
For `CC(C)(C)c1ccc(C(=O)C[N+]2(C)CCCc3ccccc32)cc1` (stereo not drawn), the Potency was “inactive”.
In the case of `CNc1nccc(-c2ccc(Cl)cc2)c1C#N`, the Potency is reported as 8.2 µM (active).
For `CCC(=O)N(CCc1ccccc1)Cc1cc2cc(C)ccc2[nH]c1=O`, the Potency was “inactive”.
With `COc1ccc(S(=O)(=O)N/N=C\c2ccc(OC)c(COc3ccc(C)cc3[N+](=O)[O-])c2)cc1` the Potency was “inactive”.
For `O=C(Nc1cnn(Cc2ccc(Cl)cc2)c1)C1CCCC1`, the Potency was 20.6 µM (active).
For `CCC(=O)N1CCCC1(C)C(=O)Nc1ccc2c(c1)CCN2C(C)=O` (stereo not drawn), the Potency was “inactive”.
With `COc1ccc(CNC(=O)Cc2ccc(-c3ccccc3)cc2)cc1OC` the Potency was 7.31 µM (active).
In the case of `COC(=O)c1sccc1NC(=O)c1ccc(Cl)cc1`, the Potency is reported as “inactive”.
In the case of `Cc1sc(NC(=O)c2ccc3ncsc3c2)c(C(N)=O)c1C`, the Potency is reported as “inactive”.
